Here are results for 40 compounds from PubChem BioAssay (EPA / NIEHS).

The structures appear in SMILES notation. Activity calls are given as the source filed them. How the source made its calls: active means hit-call score of the fitted dose curve at least 0.9, where 1 is the maximum; inactive means score below 0.9.

Chain of Cytochrome P450 3A7 (Homo sapiens) (P24462 whole entry, looked up): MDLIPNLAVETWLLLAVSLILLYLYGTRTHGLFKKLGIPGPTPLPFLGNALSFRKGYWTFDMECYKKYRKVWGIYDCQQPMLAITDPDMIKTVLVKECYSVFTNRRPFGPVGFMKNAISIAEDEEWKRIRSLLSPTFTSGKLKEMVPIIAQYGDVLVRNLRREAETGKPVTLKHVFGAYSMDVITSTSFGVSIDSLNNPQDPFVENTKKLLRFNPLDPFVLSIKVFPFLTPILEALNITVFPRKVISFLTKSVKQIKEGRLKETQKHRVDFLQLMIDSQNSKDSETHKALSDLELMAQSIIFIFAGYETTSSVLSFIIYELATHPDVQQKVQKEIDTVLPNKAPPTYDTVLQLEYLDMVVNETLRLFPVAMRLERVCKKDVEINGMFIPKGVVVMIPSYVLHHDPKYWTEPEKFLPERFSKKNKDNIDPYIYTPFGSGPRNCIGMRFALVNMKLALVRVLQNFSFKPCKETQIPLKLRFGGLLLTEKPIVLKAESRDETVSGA

Read-out in this assay: Cytochrome P450 3A7 (Homo sapiens) (UniProt P24462)
Nature of the assay: LTEA_HepaRG_CYP3A7: Life Technologies and Expression Analysis (LTEA) Assay for CYP3A7 using HepaRG (AID 2283492). The note with it: mRNA level, 48 h; actives raise or lower the signal. On the procedure:
LTEA_HepaRG is a cell based, multiplexed-readout assay that uses HepaRG, a human liver cell line, with measurements taken at 48 hours after chemical dosing on a 96-well plate.LTEA_HepaRG_CYP3A7 is one of 102 assay component(s) measured in the LTEA HepaRG cell culture assay. It is a marker of NR mediated metabolism/Undifferentiated hepatocyte.Data from the assay component LTEA_HepaRG_CYP3A7 was analyzed into 1 endpoint. This assay endpoint, LTEA_HepaRG_CYP3A7, was analyzed with bidirectional fitting relative to DMSO as the negative control and baseline of activity. Using a type of inducible reporter, measures of mRNA induction for gain or loss-of-signal activity can be used to understand regulation of transcription factor activity. To generalize the intended target to other relatable targets, this assay endpoint is annotated to the cyp intended target family, where the subfamily is xenobiotic metabolism.
A total of 1060 chemcials from the ToxCast library were tested in eight-point concentration-response experiments. Cell culture and cytotoxicity assays were conducted at Thermo Fisher Scientific's Custom Services facility (Madison, WI). A single lot of human HepaRG cells (Thermo Fisher Scientific, Frederick, MD) was used for the cell culture experiments. 96-well format collagen type I coated plates of human HepaRG cells were prepared using established methods. Briefly, cryopreserved HepaRG cells were thawed, plated at a density of approximately 100,000 cells/well in HepaRG Thaw, Plate, and General Purpose media (HPRG770, Thermo Fisher Scientific), and incubated for 48 hours. 0.5% DMSO was selected as vehicle control to balance the requisite need of DMSO in HepaRG cultures to maintain differentiation (for example, baseline metabolism, proportions of hepatocytes vs. cholangiocytes), while enabling further hepatic receptor pathway activation (for example, PXR and CAR) in response to chemical exposure. 48 hours after plating, the culture medium was replaced with HepaRG Serum-Free Incudtion Media. Cells were exposed to each test chemical in duplicate and maintained in CO2 incubators for another 48 hours. Chemical plates were thawed to room temperature and 200x concentrations of treatment groups were prepared. 8-point conentration-reponse curves were made with the highest exposure at 100 uM, followed by half-log dilutions, all in 0.5% DMSO. Each test plate contained variouse controls, induction positive controls (1mM phenobarbital), cytotoxicity positive controls ([…] aflatoxin B1), vehicle controls (0.5% DMSO), and total lysis controls (0.5% DMSO). Cell morphology images were taken using an Essen IncuCyte FLR automated microscope, with six 96-well plates imaged in about 24 minutes. Images were captured and exported and JPEG files. Spent culture media was transfered to black-well plates for the LDH assay, and remaining media was sorted at -80 C for later use. Cells were treated with RLT buffer and frozen until shipped for gene expression analysis. Total RNA was isolated from the cell suspension in 75 uL of Buffer RLT (Qiagen, Germantown, MD 20874) by Quintiles/Expression Analysis (Durham, NC) using a custom isolation procedure. Total RNA from each plate well was transferred to a preamplification plate. Fluidigm's 96.96 Dynamic ArrayTM (Fluidigm, Amsterdam, the Netherlands) technology was used for gene expression analyses by quantitative reverse transcription polymerase chain reaction (qRT-PCR, performed by Quintiles/Expression Analysis, Durham, NC)89. Standard TaqManTM Assays (Applied Biosystems/ThermoFisher Scientific, Foster City, CA) were used to assess the expression of 93 genes selected based on their selectivity and sensitivity to important hepatic receptors known to be modulated by environmental chemicals; importance in human hepatocyte functionality; and hepatotoxicity. […]
Turning to `O=C(O)c1c(Cl)ccc2cc(Cl)cnc12`, the compound was called inactive.

For the compound `CC(C)C1(C)N=C(c2ncccc2C(=O)O)NC1=O` (stereo not given), the compound was classed as inactive.

With `CC1(C)C(C=C(Cl)Cl)C1C(=O)OC(C#N)c1cccc(Oc2ccccc2)c1` (stereo not given), the compound was called inactive.

On to `COCC(C)N(C(=O)CCl)c1c(C)csc1C` (stereo not given), for which the call was inactive.

As to `Nc1c(Cl)c(Cl)nc(C(=O)O)c1Cl`, the result was inactive.

With `OC(c1ccc(Cl)cc1)(c1ccc(Cl)cc1)C(Cl)(Cl)Cl`, the AC50 was 83.5 µM (active).

Regarding `Nc1cnn(-c2ccccc2)c(=O)c1Cl`, the call was inactive.

Turning to `Cc1cnc(C2=NC(C)(C(C)C)C(=O)N2)c(C(=O)O)c1` (stereo not given), the outcome was inactive.

In the case of `CCOc1nc(F)cc2nc(S(=O)(=O)Nc3c(Cl)cccc3Cl)nn12`, the AC50 is 9.92 µM (active).

`COc1ccc(-c2ccccc2)cc1NNC(=O)OC(C)C`: the compound was classed as inactive.

On to `COC(=O)N(C(=O)N1CO[C@@]2(C(=O)OC)Cc3cc(Cl)ccc3C2=N1)c1ccc(OC(F)(F)F)cc1`, for which the AC50 is 73.1 µM (active).

As for `Cc1c(COC(=O)[C@@H]2[C@H](/C=C(\Cl)C(F)(F)F)C2(C)C)cccc1-c1ccccc1`, the AC50 was 4.87 µM (active).

For the compound `COP(=S)(OC)Oc1ccc([N+](=O)[O-])c(C)c1`, the compound was called inactive.

Turning to `COCc1cnc(C2=NC(C)(C(C)C)C(=O)N2)c(C(=O)O)c1` (stereo not given), the outcome was inactive.

`Clc1nc(Cl)nc(Nc2ccccc2Cl)n1`: the compound was classed as inactive.

For `CC(C)Oc1cccc(NC(=O)c2ccccc2C(F)(F)F)c1`, the outcome was inactive.

Consider `Cn1c(-c2ccccc2)cc(-c2ccccc2)[n+]1C`, for which the AC50 was 44.1 µM (active).

On to `COc1cc(OC)nc(NC(=O)NS(=O)(=O)c2ncccc2OCC(F)(F)F)n1`, for which the result was inactive.

In the case of `CCCC(=NOCC)C1=C(O)CC(CC(C)SCC)CC1=O` (stereo not given), the outcome was inactive.

`CC(C)NC(=O)N1CC(=O)N(c2cc(Cl)cc(Cl)c2)C1=O`: the outcome was inactive.

As for `CCN(CC)C(=O)C(C)Oc1cccc2ccccc12` (stereo not given), the AC50 was 80.2 µM (active).

For `CSC(=O)c1c(C(F)F)nc(C(F)(F)F)c(C(=O)SC)c1CC(C)C`, the half-maximal activity concentration (AC50) was 12.6 µM (active).

Take `O=c1n(Cl)c(=O)n(Cl)c(=O)n1Cl`: the compound was called inactive.

Regarding `N#Cc1c(Cl)cccc1Cl`, the compound was classed as inactive.

Consider `N#CN=C1SCCN1Cc1ccc(Cl)nc1`, for which the call was inactive.

Regarding `CNC(=O)N(C)c1nnc(C(C)(C)C)s1`, the compound was called inactive.

On to `CN=C=S`, for which the compound was classed as inactive.

Turning to `COC(=O)c1c(C(F)F)nc(C(F)(F)F)c(C2=NCCS2)c1CC(C)C`, the AC50 is 50 µM (active).

With `O=C1C2CC=CCC2C(=O)N1SC(Cl)(Cl)Cl` (stereo not given), the compound was called inactive.

In the case of `Clc1cccc(C(Cl)(Cl)Cl)n1`, the result was inactive.

Regarding `CCNP(=S)(OC)O/C(C)=C/C(=O)OC(C)C` (stereo not given), the AC50 was 4.03 µM (active).

Take `COC(=O)NC(=S)Nc1ccccc1NC(=S)NC(=O)OC`: the AC50 is 4.46 µM (active).

`CCOc1cc(C(C)(C)C)ccc1C1COC(c2c(F)cccc2F)=N1` (stereo not given): the compound was called inactive.

Consider `CC(C)Nc1nc(Cl)nc(NC(C)C)n1`, for which the AC50 was 2.51 µM (active).

Turning to `CCCCC(C#N)(Cn1cncn1)c1ccc(Cl)cc1` (stereo not given), the AC50 is 3.89 µM (active).

Take `CC1(C)CON(Cc2ccccc2Cl)C1=O`: the AC50 was 1.47 µM (active).

For the compound `CCOC(=O)C(C)OC(=O)c1cc(Oc2ccc(C(F)(F)F)cc2Cl)ccc1[N+](=O)[O-]` (stereo not given), the AC50 is 5.9 µM (active).

Turning to `C=CCOC(=O)C(C)(C)OC(=O)c1cc(-n2c(=O)cc(C(F)(F)F)n(C)c2=O)ccc1Cl`, the AC50 was 11 µM (active).

As to `Nc1c(Cl)c(F)nc(OCC(=O)O)c1Cl`, the compound was classed as inactive.

As to `CCCCC(O)(Cn1cncn1)c1ccc(Cl)cc1Cl` (stereo not given), the AC50 is 89.4 µM (active).

A word on the AC50: it is the concentration at which the activity in the assay is half-maximal.
